Hit rate of the full screen: of about 330,000 compounds, about 4,900 (1.5%) were called active. The entries come from a sample that favours actives as a whole. Unmarked numbers belong to inactive results.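 How the source made its calls: active means inhibition above about 50% at the single test dose (limit read from the data); inactive means the rest.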 Non-standard residues stand in square brackets, D forms with d. Residues, ends and D or L forms follow the SMILES beside them. ξ: configuration not given here. *: point of attachment. Cbz = O=C(OCc1ccccc1)*; ξL = CC(C)CC(N)C(=O)O; ξP = O=C(O)C1CCCN1

The experiment deals with Sentrin-specific protease 7 (Homo sapiens) (UniProt Q9BQF6). Put plainly: blockers of human SENP7 peptidase activity – biochemical, luminescence, uHTS, primary screen (AID 434973).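 Further: plate controls were DMSO with enzyme for no effect and no enzyme buffer wells for full effect.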 The conditions noted are these: recombinant SENP7, Z-RLRGG-aminoluciferin luminescence, 40 min; at 5 µM; active compounds read high.
In the case of `CCc1cc(=O)oc2cc(OCC(=O)N3CCCc4ccccc43)ccc12`, the inhibition is -13.1%.
With `COC(CNC(=O)c1ccc2c(c1)ncn2-c1cc(C)cc(C)c1)OC` the figure was -3.05%.
With `CCC1CCCCN1C(=S)Nc1ccc(S(=O)(=O)Nc2ncccn2)cc1` (stereo unspecified) the figure was -9.27%.
As for `Cc1ccc(C(=O)NCC(=O)O)s1`, the inhibition was -11.9%.
As for `O=C(Nc1ccc(NC(=O)c2cccs2)cc1)c1ccc2ccccc2c1`, the inhibition was -6.64%.
For the compound `COc1ccc(C(=O)Nc2cc(C)c(NC(=O)c3ccccc3OC)cn2)cc1`, the inhibition is 9.47%.
To `Nc1ccc2nn(-c3ccc(Cl)cc3)nc2c1` belongs 57.3% (active).
To `O=S(=O)(NCc1ccccc1Br)c1ccccc1Br` belongs 2.03%; to `COc1cccc(C(=O)c2cc3ccc(O)cc3oc2=O)c1`, 100% (active).
With `COc1cc(N=Cc2c(O)c3ccccc3oc2=O)c(OC)cc1Cl` the figure was -0.159%.
Consider `CCC(C)CCN1CCN=C1N(C)C` (stereo unspecified), for which the inhibition was 9.82%.
To `CCc1nnc(NC(=O)CSCc2cc(=O)n3cc(C)sc3n2)s1` belongs -0.123%.
As for `O=C(c1ccc2nc(N3CCOCC3)sc2c1)N1CCN(c2ccc(Cl)cc2)CC1`, the inhibition was 0.5%.
To `C/C(=N\Nc1nc2ccccc2[nH]1)c1cccs1` belongs 65.2% (active).
With `O=C(COC(=O)/C=C/c1cccs1)NC1CCCCC1` the figure was 6.28%; with `Cc1ccc(C)c(N2C(=O)CS/C2=N\NC(=O)c2ccccc2Cl)c1`, -12.9%; with `COc1ccc([N+](=O)[O-])cc1-c1nc2ccccc2nc1-c1ccccc1`, -0.763%.
With `COC(=O)c1ccc(NCC(=O)c2ccccc2)cc1` the figure was 86.1% (active); with `O=C(OCC(=O)N1CCCC1)c1ccco1`, -6.82%; with `Cc1[nH]n(C)c(=O)c1N=Nc1ccc(S(C)(=O)=O)cc1`, 0%.
Consider `O=C(NNc1ccccc1Cl)C(O)(c1cccc(C(F)(F)F)c1)c1cccc(C(F)(F)F)c1`, for which the inhibition was 1.97%.
To `Clc1ccc2nc(CSc3ccccc3)cn2c1` belongs 66.1% (active); to `CC(C)Cc1ccc(S(=O)(=O)N2CCN(C(=O)c3ccco3)CC2)cc1`, 3.59%.
To `CN(CCC(=O)Nc1cc(S(=O)(=O)N(C)C)ccc1Cl)CC(=O)Nc1ccc(F)cc1` belongs 4.2%.
Regarding `O=C(O)/C=C/c1ccc2c(c1)OCCO2`, the inhibition was 2.14%.
To `Cc1ccnc(NC(=O)CCCOc2ccccc2)c1` belongs -12.2%; to `CC(C)C(=O)Nc1ccc(C(=O)NNC(=O)c2cccs2)cc1`, -0.683%; to `Cc1ccn2cc(C(=O)NC3CCN(Cc4ccccc4)CC3)nc2c1`, 5.68%.
With `CCOC(=O)c1cccnc1NC(=O)c1ccncc1` the figure was -6.19%; with `Cc1cc(C)cc(NC(=O)N2CCCCCCC2)c1`, 0.706%.
To `Cc1ccc(/C=N/NC(=O)c2sccc2OCc2ccc(F)cc2)cc1` belongs -13.6%; to `COc1ccc(N2CCN(C(=O)c3ccc4c(Cl)c5c(nc4c3)CCCC5)CC2)cc1`, -4.91%; to `Cc1ccc(C)c(C(=O)N2CCC(n3nccc3NC(=O)C3CC3)CC2)c1`, 0.772%.
As to `Cc1ccc(S(=O)(=O)/N=S(\C)C(C)C)cc1` (stereo unspecified), the inhibition is -7.18%.
To `CCOC(=O)CSc1nnc(-c2ccc([N+](=O)[O-])cc2)o1` belongs -2.17%; to `COc1ccc(C(CNCC(=O)Nc2ccccc2F)N(C)C)cc1` (stereo unspecified), 2.72%.
With `O=C(COC(=O)c1ccco1)NCc1ccc(Cl)cc1`, the inhibition was -0.452%.
With `O=S(=O)(NCCCc1ccccc1)c1ccc(Br)cc1` the figure was 5.53%; with `COc1ccc(OC)c(CNC(=O)c2cc(=O)[nH]c3ccc(S(=O)(=O)N4CCCC4)cc23)c1`, 0.442%; with `Cc1ccccc1NC(=O)C(C)OC(=O)CCC(=O)N(CC(C)C)c1c(N)n(CC(C)C)c(=O)[nH]c1=O` (stereo unspecified), 9.72%.
With `Cc1cccc(NC(=O)CSc2nc3c(c(=O)[nH]2)CCC3)c1C` the figure was -1.39%; with `CCOc1cc(/C=N/NC(=O)c2cc(-c3ccccc3)nc3ccccc23)ccc1O`, -1.26%; with `O=C(Nc1ccccc1)c1ccc(NC(=O)c2cccs2)cc1`, 67.8% (active).
To `CCCn1c(=O)c2c(C(F)(F)F)cc(-c3cccs3)nc2n(CCC)c1=O` belongs 3.7%.
Regarding `CCOc1ccc(N/C=C/C(=O)c2ccccc2)cc1`, the inhibition is 99.3% (active).
To `CCCCCCSc1ccc(-c2nc3ccc(Cl)cn3c2NCc2ccccc2)cc1` belongs -2.53%.
With `O=C(COC(=O)c1ccco1)Nc1ccc(Cl)cn1` the figure was 4.97%; with `CCCCN(C(=O)C1CCC1)c1c(N)n(Cc2ccccc2)c(=O)[nH]c1=O`, 5.98%; with `CCn1nccc1C(=O)Nc1ccc(S(=O)(=O)NC23CC4CC(CC(C4)C2)C3)cc1`, -4.42%.
To `O=C(c1cnn2ccccc12)N1CCc2ccccc21` belongs 52.8% (active); to `Cc1nc2ccccc2c(=O)n1-c1ccc(NS(=O)(=O)c2ccc(F)cc2F)cc1`, -0.987%; to `O=[N+]([O-])c1ccc2oc(-c3cccc(O)c3)nc2c1`, 87.7% (active).
Turning to `Cc1ccc(Nc2nc(-c3ccc(O)cc3O)cs2)nc1`, the inhibition was -5.69%.
`COc1ccc(-n2cnnc2SCC(=O)Nc2cccc([N+](=O)[O-])c2)cc1`: the inhibition was -4.85%.
To `CC(=O)N1CCN(S(=O)(=O)c2c(F)cc(F)c(Cl)c2F)CC1` belongs 2.44%; to `CCOc1cc(/C=C/C(=O)OCC(=O)NCCN2C(=O)CSC2=O)ccc1OCC(C)C`, 4.69%; to `CC(C)COC(=O)n1c(=O)oc2ccc(S(=O)(=O)N3CCCCC3)cc21`, -5.94%.
With `COc1cccc(C(=O)Nc2ccc(N3CCCC3)cc2)c1` the figure was 99.4% (active).
To `COc1cc(CNC2CCCCC2)c(Br)cc1OC1CCCC1` belongs -2.57%; to `O=C1/C(=C/c2cccs2)CCC1C1CCCC1` (stereo unspecified), 70% (active); to `CCCCC/C=C/C1=CC(=O)C[C@H](c2ccc(Cl)cc2)C1`, 2.82%.
Regarding `Cc1ccnc(Nc2nc3ccccc3s2)n1`, the inhibition was 88.5% (active).
With `COc1ccccc1OCC(=O)O/N=C(\N)c1ccccn1` the figure was 7.18%; with `CN(CCO)c1ccc(/C=N/Nc2nncc3ccccc23)cc1`, 93% (active); with `Cc1cc(C(=O)N/N=C/c2ccc(N3CCOCC3)cc2)c(C)o1`, 85.5% (active).
To `CC(C)n1c(COc2ccccc2)nc2ccccc21` belongs 15%; to `Nc1nc(C23CC4CC(CC(C4)C2)C3)cs1`, 3.32%.
To `O=C(CN1C(=O)NC2(CCCCCC2)C1=O)NCc1cccs1` belongs 3.72%.
For the compound `Cc1ccc(OCC(=O)Nc2ccccc2Sc2ccc(Cl)cc2)c([N+](=O)[O-])n1`, the inhibition is 3.81%.
In the case of `O=C(OCC(=O)N1CCOCC1)c1ccc2ccccc2c1`, the inhibition was 4.44%.
`CC1CCc2sc3nc(N4CCN(CCO)CC4)n4ncnc4c3c2C1` (stereo unspecified): the inhibition is -6.6%.
On to `CCOC(=O)c1cnc(COc2ccccc2Cl)[nH]c1=O`, for which the inhibition was -8.27%.
To `Cc1cccc(C)c1NC(=O)CNC(=O)c1ccc2c(c1)OCCO2` belongs -14.1%; to `COC(=O)Cc1ccc(OC(=O)C2CCN(S(=O)(=O)c3ccc(OC)c(OC)c3)CC2)cc1`, -4.03%; to `COc1cc(C2/C(=C(\O)c3ccc4c(c3)CC(C)O4)C(=O)C(=O)N2Cc2ccco2)ccc1O` (stereo unspecified), 2.43%.
To `Cc1c(Br)c([N+](=O)[O-])nn1CC(=O)N1CCN(Cc2ccccc2)CC1` belongs -3.11%.
For `CCOc1ccc(C(=O)Nc2cccc(-c3ccc4nncn4n3)c2)cc1`, the inhibition is -7.35%.
To `CCNC(=O)N1CCCC(C(=O)c2ccc(-c3ccccc3)cc2)C1` (stereo unspecified) belongs 3.16%; to `O=C(OCc1ccccc1F)c1ccc2c(c1)OCCO2`, 84.2% (active); to `CN1C(=O)c2cccc3c(N)ccc(c23)C1=O`, -3.67%.
Turning to `COc1ccc(C/C(C)=N/NC(=O)c2cc(C)oc2C)cc1`, the inhibition is -5.26%.
To `CCc1ccc(OCC(=O)OCC(=O)c2c(N)n(C)c(=O)n(C)c2=O)cc1` belongs -1.23%; to `O=C(CSC(=S)N1CCOCC1)c1ccccc1`, 62.7% (active); to `O=C(CSc1nnc(COc2ccc(Cl)cc2)n1Cc1ccco1)N1CCNC1=O`, -0.0156%.
With `CCOc1ccc(N/C=C/C(=O)c2cc(OC)c(OC)c(OC)c2)cc1` the figure was -14.5%; with `C=CCNC(=S)N1CCN(CCN=Cc2c(C)[nH]n(-c3ccc([N+](=O)[O-])cc3)c2=O)CC1`, 87.2% (active).
To `COc1ccccc1C(CNC(=O)c1cccc(S(=O)(=O)Nc2ccc(F)cc2)c1)N(C)C` (stereo unspecified) belongs -6.57%; to `COc1cccc(/C=N\Nc2nncc(-c3ccccc3)n2)c1`, 24.7%; to `CC(C)CC(NC(=O)C1CCCN1C(=O)[C@@H](C)NC(=O)OCc1ccccc1)C(=O)NCC(N)=O` (stereo partly specified) (Cbz-[dA][ξP][ξL]G-NH2), 8.74%.
For `Cc1cc(NC(=O)c2ccc(F)cc2)ccc1NC(=O)c1ccco1`, the inhibition is 64.1% (active).
With `Cc1ccccc1C(=O)NC(=S)Nc1ccc(N2CCN(C(=O)c3ccccc3)CC2)cc1` the figure was -6.96%; with `CCc1ccc(NC(=O)CN2C(=O)COc3ccc(S(=O)(=O)N4CCCC4)cc32)cc1`, 2.36%; with `CC1CC(C)CN(CCC(=O)Nc2ccc3c(c2)CCC3)C1` (stereo unspecified), 5.5%.
To `COCn1c(COc2ccccc2)nc2ccccc21` belongs 65.8% (active); to `CC(=O)OCc1cc(=O)n(C)c(=O)n1C`, 6.2%.
With `CCOc1ccc(NC(=O)CN(C)C(=O)c2cccc(S(=O)(=O)N3CCCC3)c2)cc1OCC` the figure was -6.73%.

The values above are taken from PubChem BioAssay AID434973 (Sanford-Burnham Center for Chemical Genomics, 2010).
